High-throughput results from PubChem BioAssay.
rTrxR1 inhibitor: inhibitors of rat thioredoxin reductase 1. O89049. recombinant rTrxR1, NADPH fluorescence consumption, selenite substrate. Potency, µM (titrated, usually from 114 µM), inactives show top-dose activity change, negative = inhibition, most hits filed as inhibitors. 390,000 compounds, 1% hits. AID 588453; note: nearly all actives have a fitted effect of over 65% in size
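Rat TrxR1 (90 nM in the dispensed reagent) was pre-reduced with 400 uM NADPH for 5 min at room temperature, then incubated with compound for 15 min. After 400 uM selenite was added, NADPH fluorescence (Ex 340/Em 450 nm) was followed for 8 min.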
VDR inh: inhibitors of human vitamin D receptor. VDR-SRC2-3 peptide fluorescence polarization, 2 h. P11473. Potency, µM, for inactives: max response, negative = inhibition, most hits filed as inhibitors. 400,000 compounds, 0.93% hits
Target sequence (P11473 whole entry, looked up): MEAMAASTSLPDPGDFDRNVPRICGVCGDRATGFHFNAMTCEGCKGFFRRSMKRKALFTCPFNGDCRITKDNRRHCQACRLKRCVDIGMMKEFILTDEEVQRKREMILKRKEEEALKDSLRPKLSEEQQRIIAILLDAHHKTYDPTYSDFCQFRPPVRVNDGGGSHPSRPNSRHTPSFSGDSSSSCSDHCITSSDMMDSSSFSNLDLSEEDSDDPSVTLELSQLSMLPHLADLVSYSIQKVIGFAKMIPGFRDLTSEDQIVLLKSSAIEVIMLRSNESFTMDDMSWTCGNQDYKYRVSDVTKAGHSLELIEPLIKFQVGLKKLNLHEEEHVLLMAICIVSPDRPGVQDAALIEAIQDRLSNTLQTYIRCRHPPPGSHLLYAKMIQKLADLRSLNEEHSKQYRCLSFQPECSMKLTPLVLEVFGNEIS
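FP read-out; VDR + SRC2-3 coactivator peptide; 23 nl compound by pintool; 2 h RT incubation; reagents held at 4 deg C, protected from light.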
PLK1 PBD inh: PLK1 (human) polo-box domain binding inhibition; Plk1 PBD binding of FITC phosphopeptide, fluorescence polarization; AID 720504; 360,000 compounds, 2.8% hits; Potency, µM, inactives show max response, negative = inhibition, most hits filed as inhibitors; P53350; note: series mostly up to about 57 µM; nearly all actives have a fitted effect of over 65% in size
IDH1 R132H inh: blocks human mutant IDH1 R132H enzyme | O75874 | IDH1-R132H enzyme, NADPH consumption, diaphorase/resazurin fluorescence | Potency, µM (top dose mostly 76.6 µM), for inactives: at the highest dose activity change, negative = inhibition, actives largely listed as inhibitors | 390,000 compounds, 0.093% hits | AID 602179; note: nearly all actives have a fitted effect of over 65% in size
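IDH1-R132H (0.5 ug/mL) preincubated 30 min with compound, then NADPH (0.016 mM) and alpha-KG (2 mM) added; 80 min at RT, pH 7.5. Remaining NADPH coupled via diaphorase/resazurin to fluorescence (540/590 nm); concentration-response curves normalized to no-enzyme control.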
Sfp inh: Sfp phosphopantetheinyl transferase inhibition; Q9F4F7; AID 1490; Biochemical Sfp PPTase activity, qHTS; Potency, µM, inactives show largest response in the series, negative = inhibition, most hits filed as inhibitors; 310,000 compounds, 3.5% hits;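 note: the enzyme is Sfp with the accession as filed and its product quenches rhodamine fluorescence; 0% = enzyme reaction without inhibitor and -100% = no enzyme wells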
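Step 1, compound plus 15 nM Sfp-PPTase, 15 min, room temperature. Step 2, add rhodamine-CoA (5 uM) and BHQ-2-YbbR (12.5 uM). Step 3, read 525/598 nm fluorescence at 0 and 30 min.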
TrxR1 substrate: substrates of rat thioredoxin reductase 1 | Potency, µM (series often up to 114 µM), for inactives: top-dose activity change, negative = substrate turnover | O89049 | 390,000 compounds, 0.01% hits | purified TrxR1 substrate turnover, NADPH consumption readout; note: nearly all actives have a fitted effect of over 50% in size
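Rat TrxR1, dispensed at 90 nM, was prereduced with 400 uM NADPH (final) for 5 min at ~22 deg C, then incubated with compound 15 min before 400 uM selenite. A first-read NADPH fluorescence drop versus no-compound background flagged substrates.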
* = called active by the depositor; u = inconclusive; x = not tested or not shown; [ ] = remark or other dose. Rows were chosen to be rich in hits. Some 5.2% of all compounds tested hit in one or more screens of this group. Calls come from the whole dose curve; as a rule, active = well fitted curve in the direction sought with a large enough effect; inconclusive = small, poorly fitted or top-dose-only effect, or another doubt; inactive = no such curve, though single readings can be large; an effect the other way counts as inactive or inconclusive. Unless noted, % is set by controls: 0 for no effect and ±100 for the full control effect; potency is the fitted concentration of half-maximal effect.

SMILES	rTrxR1 inhibitor	VDR inh	PLK1 PBD inh	IDH1 R132H inh	Sfp inh	TrxR1 substrate
CCCCNc1c2c3c(cccc3n(C)c1=O)C(=O)c1ccccc1-2	16%[57.1 µM]	1%	2.4µM*	-1%	-12%	-4%[57.1 µM]
CC(C(=O)N1CCCCC1)N(C)CC(=O)Nc1ccc(Cl)cc1 (configuration not stated)	-14%	u	12µM*	5%	13%	-3%
O=C(NCc1cccs1)c1nc(-c2cccs2)no1	38%	-10%	-4%	-7%	-1%	2%
CC(CC1C(C#N)=C(N)SC(N)=C1C#N)c1ccccc1 (configuration not stated)	u	u	-16%	2%	7.9µM*	5%
C=CC(C1=CC(=O)C(OC)=CC1=O)c1ccc(OC)cc1 (configuration not stated)	x	11µM*	x	x	40µM*	x
COC(=O)C1=C(Nc2ccccc2NC(=O)CCCC(=O)O)CSC1	4%	-5%	-6%	-9%	79µM*	-1%
CCCCCCCCCCCCCCCCn1cc[n+](Cc2ccccc2)c1C	x	85%	x	x	13µM*	x
C/C(=C\C(=O)c1ccccc1)Nc1ccc(Cl)c(Br)c1	u	0%	27µM*	2%	x	1%
Cc1c(Cl)cccc1NC(=S)Nn1cnnc1	u	79µM*	7.5µM*	-3%	22µM*	4%[57.1 µM]
CSCC[C@H](N)C(=O)N[C@@H](CCCN=C(N)N)C(=O)N[C@@H](Cc1ccccc1)C(=O)N[C@@H](Cc1ccccc1)C(=O)N[C@H](C(=O)O)C(C)C	x	-4%	x	x	6%	x
COC(=O)c1c(NC(C)=O)sc(C(=O)Nc2ccccc2F)c1C	26%[57.1 µM]	-12%	24µM*	-2%	71µM*	9%[57.1 µM]
COc1ccc(NC(=O)c2cc(=O)c3ccccc3o2)cc1Cl	18%[57.1 µM]	-11%	-15%	4%	4%	8%[57.1 µM]
C=CCNC(=O)c1cc(Cl)cc(Cl)c1	25%[57.1 µM]	u	30µM*	7%	11%	6%[57.1 µM]
N/C(=N\OC(=O)COc1ccc2ccccc2c1)c1ccccn1	6%	-9%	-8%	8%	89µM*	-2%
O=C(CCc1ccc(S(=O)(=O)NC2CCCCC2)cc1)NCc1ccccn1	12%	-13%	2%	0%	40µM*	2%
COc1cc(NC(=O)C/C(C)=N/NC(=O)C(=O)NCCO)c(OC)cc1Cl	23%[2.29 µM]	-30%	27µM*	1%	-3%	11%[2.29 µM]
CCOc1ccc(CCNC(=O)c2ccc(C)c(-n3cnc4cccnc43)c2)cc1	16%	6%	x	12%	x	1%
C[C@H](CO)N1C[C@H](C)[C@@H](CN(C)Cc2cccc(C(F)(F)F)c2)OCc2cnnn2CCCC1=O	x	x	-7%	-4%	x	x
Cc1ccc(S(=O)(=O)NNC(=O)c2ccc(C(=O)N(c3ccccc3)c3ccccc3)cc2)cc1	2%	x	x	x	x	3%
COc1ccc(OC)c(-c2oc3ccccc3c(=O)c2O)c1	3%	-9%	-5%	-6%	89µM*	-3%
O=c1/c(=C\c2cc([N+](=O)[O-])cc([N+](=O)[O-])c2O)sc2nc3ccccc3n12	u	40µM*	u	-20%	22µM*	0%[57.1 µM]
CN(Cc1ccccc1)S(=O)(=O)c1ccc2c(c1)n(C)c(=O)c(=O)n2C	-14%	5%	4%	-9%	28%	-6%
Brc1cccc[n+]1Cc1ccccc1C[n+]1ccccc1Br	-26%	x	x	x	x	0%
O=C(Cc1ccccc1)NCC(=O)Nc1cc(Cl)ccc1Cl	12%[57.1 µM]	u	27µM*	5%	6%	12%[57.1 µM]
COC(=O)c1ccc(C2C(C#N)=C(N)Oc3cc(O)ccc32)cc1 (configuration not stated)	18µM*	7%	-13%	-4%	-11%	-3%
SMILES	rTrxR1 inhibitor	VDR inh	PLK1 PBD inh	IDH1 R132H inh	Sfp inh	TrxR1 substrate
O=C1N/C(=N\S(=O)(=O)Cc2ccccc2)S/C1=C/c1cc([N+](=O)[O-])ccc1O	-30%	u	-3%	0%	28µM*	u
COc1cc(C(=O)C(=O)N2CCN(c3ccccc3)CC2)cc2ccccc12	x	x	-1%	x	x	x
CNC(=O)c1ccc2nc(-c3ccccc3)c(-c3ccccc3)nc2c1	11%	-2%	x	x	x	46%
CCOc1cccc(C=NNc2ccc(S(=O)(=O)Nc3ccccc3C(=O)O)cc2[N+](=O)[O-])c1O	-8%	-9%	u	-4%	x	-11%
O=C(Cc1cnn(-c2ccccc2)c1)c1ccc(O)c(O)c1O	-13%	-2%	u	-2%	32µM*	-14%
CCOC(=O)N1CCN(C(=O)CSc2nnc(-c3ccccc3OC)o2)CC1	14%	8%	2%	9%	13%	8%[57.1 µM]
Fc1ccc(C2c3cccn3CCN2C(=S)Nc2cccc(F)c2)cc1 (configuration not stated)	9%[57.1 µM]	15%	-4%	4%	21%	-5%[57.1 µM]
CC(C)Cn1c(SCC(=O)N2CCc3ccccc3C2)nc2cc(Cl)ccc2c1=O	-6%	1%	2%	u	-3%	-6%
Clc1ccc(Cl)c(-c2nn3c(Cn4cnc5ccccc54)nnc3s2)c1	23%	-1%	-11%	-2%	x	8%
COc1ccccc1CNC(=O)CC(C)C	-7%	u	12µM*	5%	-3%	-6%
O=C(Nc1ccc(NC(=O)c2ccccc2F)cn1)c1ccco1	14µM*	20%	0%	5%	17%	-3%[57.1 µM]
O=[N+]([O-])c1ccc(NN=Cc2cccc3ccccc23)cc1	-4%[2.29 µM]	1%	1%	5%	x	-6%[2.29 µM]
Cc1c(CCOC(=O)c2ccccc2)sc[n+]1CC(=O)c1ccc(Br)cc1	-21%	11%	3%	0%	1%	-1%[57.1 µM]
Cc1ccc(Cn2c(SCC(=O)N/N=C/c3ccc(C)o3)nc3ccccc32)cc1	u	-8%	-18%	7%	56µM*	-4%
Cc1c(CCCC(=O)O)sc(N)c1C(=O)c1cccc(C(F)(F)F)c1	-2%	89µM*	x	x	x	1%
O=C(COC(=O)c1ccccc1)Nc1cccc(S(=O)(=O)NC2=NCCCCC2)c1	-8%	-22%	27µM*	3%	5%	-7%
Cc1ccc(CS(=O)(=O)c2ncc(Cl)c(C(=O)Nc3nc4ccc(F)cc4s3)n2)cc1	u	-9%	x	-10%	x	-3%
Cc1ccc(NC(=O)CN2C(=O)N/C(=C/c3cc(C)n(-c4ccc(C(=O)O)cc4)c3C)C2=O)cc1	-49%	-6%	-29%	0%	-45%	7%[57.1 µM]
CCN1c2ccccc2N(C)C1(C)c1ccccc1 (configuration not stated)	45µM*	u	1.7µM*	22%	32µM*	-10%
CCOC(=O)C1CCCN(C(=S)Nc2ccc(Nc3ccccc3)cc2)C1 (configuration not stated)	8%[57.1 µM]	-9%	21µM*	16%	45µM*	0%[57.1 µM]
Cc1cc(C)c(S(=O)(=O)/N=C2\C=C(Nc3ccc(C(=O)O)cc3)C(=O)c3ccccc32)c(C)c1	-15%	u	u	5%	50µM*	-12%
